# Results filed as inconclusive are left out. The source made the active and inactive calls. Cut-off read from the data, not from the text of the source, unless noted: active = inhibition above about 30%; inactive = the rest.
# Columns and labels:
# [1] = reduced viability of SK-BR-3 breast cancer cells – cell-based, 24 h, human, pilot screen (AID 572;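 active = viability at or below 10% of carrier control in both of two separate runs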;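 note: compound exposure lasted between 18 and 24 h rather than exactly 24 h; 100% = carrier-treated control wells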); settings: SK-BR-3 viability, CellTiter-Glo luminescence, at 10 µM, stronger effect = lower value
# [2] = H69AR cell proliferation blockers – human, duplicate replicates, primary screen (AID 580;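 active = viability at or under a set limit in both replicates, limit being median viability minus 3 SD, cut at about 48% in these data, passing the limit was not always enough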;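 note: 100% = mean luminescence of untreated wells and 0% = no signal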); settings: H69AR lung tumor cells viability, ATP luminescence, 72 h; at 10 µM; stronger effect = lower value
# [3] = MRP1 drug-resistance reversers in H69AR cells – cell-based, doxorubicin co-treatment, pilot screen (AID 601;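 active = viability loss from added drug above about 55%, and viability with drug at most 40%, in both replicates, limit read from the data, passing the limit was not always enough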); settings: CellTiter-Glo, 72 h, at 10 µM; for differential viability (reversal): stronger effect = higher value
# [4] = yeast transport mutant growth inhibition pilot in 384-well plates, post-Golgi transport modulator project (AID 636; in the data active = inhibition above about 31%); settings: absorbance 615 nm, about 18 h, stronger effect = higher value
# [5] = growth suppression of yeast trafficking mutant, preliminary HTS, modulators of trafficking downstream of Golgi apparatus project, 1536-format plate, OD 615 nm (AID 637); settings: yeast transport mutant growth, absorbance 615 nm, 18 h; stronger effect = higher value
# [6] = S. cerevisiae growth inhibition in permissive medium (OD615), pilot counter-assay for S. cerevisiae lifespan shortening project, permissive growth control (AID 705;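 active = growth inhibition above 25% in both replicates, a cutoff set 3 SD above the mean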); settings: OD615, 24 h, at 10 µM, stronger effect = higher value
# [7] = S. cerevisiae growth inhibition in restrictive medium, OD615, pilot screen, restrictive growth control, yeast lifespan reduction project (AID 706;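 active = growth inhibition above a set limit, 3 SD over mean compound inhibition, in both replicates, cut at about 43% in these data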;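 note: modified DeaD lifespan yeast strain shifted to restrictive glucose medium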); settings: OD615, 48 h, at 10 µM, stronger effect = higher value
# [8] = doxorubicin toxicity protection in MRP-1 cells – H69AR cells, CellTiter-Glo, duplicate, MRP-1 activator project, pilot screen (AID 807;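 active = viability increase at or above a cutoff of the median across tested compounds plus 3 SD, cut at about 8.5% in these data, passing the limit was not always enough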;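 note: compound pretreatment 18-22 h then 72 h combined with doxorubicin; 0% = doxorubicin alone and 100% = vehicle without doxorubicin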); settings: H69AR viability with doxorubicin, CellTiter-Glo luminescence; at 10 µM; stronger effect = higher value
# [9] = viability of HCT116 without oncogenic beta-catenin – human colon tumor cells, pilot screen (AID 823;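 active = cell viability at or below a set limit in both duplicate runs, the limit being the all-compound median minus 4 SD, cut at about 23% in these data, passing the limit was not always enough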;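 note: 0% = wells killed by 20 µM Hyamine and 100% = untreated DMSO cell wells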); settings: HCT116 beta-catenin knockout viability, CellTiter-Glo, 60 h; at 10 µM; stronger effect = lower value
# [10] = viability of PTEN-null HCT116 cells – cell-based, HCT116 clonal line, CellTiter-Glo, pilot screen (AID 824;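 active = viability at or below 27.92% in each of two runs, the all-compound median minus 4 SD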;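 note: 0% = 20 µM Hyamine control and 100% = vehicle cell control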); settings: HCT116 PTEN-deleted viability, 60 h, at 10 µM, stronger effect = lower value
# [11] = RAM pathway blockade in budding yeast – dse1pr::URA3 reporter, 5-FOA selection, pilot screen (AID 869;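 active = inhibition over a set limit, the all-compound mean plus 3 SD, in both replicate runs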;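 note: 0% = DMSO wells with no growth and 100% = 10 µM 1-NA-PP1 with full growth; RAM network block rescues cells from 5-FOA so hits raise OD615 growth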); settings: S. cerevisiae dse1pr::URA3 5-FOA growth, OD615, 2 d; at 10 µM; stronger effect = higher value; strain carries analog-sensitive mutant Cbk1 kinase
# [12] = H69AR cells + 2 uM doxorubicin, measured here: viability with 2 uM doxorubicin, stronger effect = lower value
# [13] = H69AR cells, compound alone cytotoxicity
SMILES,viability [1],viability [2],differential viability (reversal) ([3]; H69AR cells + 2 uM doxorubicin),"viability [3, 12] [%]","viability [3, 13] [%]",inhibition [4],inhibition [5],growth inhibition [6],growth inhibition [7],viability increase [8],viability [9],viability [10],inhibition [11]
CCC(=O)Oc1ccc(C(CC)C(CC)c2ccc(OC(=O)CC)cc2)cc1 (stereo not drawn),112% (inactive),85.8% (inactive),-16.4% (inactive),102,85.8,-5.32% (inactive),-1.33% (inactive),,,,,,
CO[C@H]1C[C@@H]2CC[C@@H](C)[C@@](O)(O2)C(=O)C(=O)N2CCCC[C@H]2C(=O)O[C@H]([C@H](C)C[C@@H]2CC[C@@H](O)[C@H](OC)C2)CC(=O)[C@H](C)C=C(C)[C@@H](O)[C@@H](OC)C(=O)[C@H](C)C[C@H](C)C=CC=CC=C1C,113% (inactive),67.1% (inactive),1.46% (inactive),65.7,67.1,93.6% (active),82.2% (active),,,,,,
COc1ccc(Cl)c(N2CCN(CCCNC(=O)Nc3ccc(C)cc3)CC2)c1,98% (inactive),,-14.9% (inactive),60.3,45.4,-5.34% (inactive),-2.91% (inactive),,,,,,
O=S(=O)(c1cccc2cnccc12)N1CCCNCC1,140% (inactive),97.4% (inactive),1.83% (inactive),95.5,97.4,-2.08% (inactive),4.5% (inactive),,,,,,
CCN(CC)S(=O)(=O)c1ccc2[nH]cc(C(=O)NCCC3=CCCCC3)c(=O)c2c1,138% (inactive),3.36% (active),-40.9% (inactive),44.3,3.36,-6.4% (inactive),-0.65% (inactive),,,,,,
CCCCC[C@H](O)/C=C/[C@H]1C=CC(=O)[C@@H]1C/C=C\CCCC(=O)O,111% (inactive),67.4% (inactive),9.76% (inactive),57.6,67.4,-2.99% (inactive),-0.5% (inactive),,,,,,
N#Cc1ccccc1Cn1c(=O)n(Cc2ccc(C(=O)NCc3ccco3)cc2)c(=O)c2ccccc21,73% (inactive),11% (active),-8.33% (inactive),19.4,11,-1.82% (inactive),-7.21% (inactive),,,,,,
CN1CCN(C2=Nc3cc(Cl)ccc3Nc3ccccc32)CC1,94% (inactive),68% (inactive),17% (inactive),51,68,1.82% (inactive),3.67% (inactive),,,,,,
Cc1ccc(Cl)cc1N1CCN(C(=O)c2cn(C)c(=O)c3c2c2ccccc2n3C)CC1,94% (inactive),3.07% (active),-28.7% (inactive),31.8,3.07,-1.73% (inactive),4.73% (inactive),,,,,,
Fc1ccc(C(c2ccc(F)cc2)N2CCN(C/C=C/c3ccccc3)CC2)cc1,89% (inactive),76.7% (inactive),-5.65% (inactive),82.3,76.7,3.38% (inactive),-1.17% (inactive),,,,,,
COc1cc2c(C#N)c(N3CCN(c4ccccc4OC)CC3)nc(N)c2c(N)n1,110% (inactive),67.8% (inactive),4.45% (inactive),63.3,67.8,-0.26% (inactive),5.9% (inactive),,,,,,
CCCCn1c(SCc2ccc(Cl)cc2)nc2c1c(=O)[nH]c(=O)n2C,80% (inactive),76.7% (inactive),6.03% (inactive),70.7,76.7,-4% (inactive),0.73% (inactive),,,,,,
COc1ccc(Cl)cc1C(=O)NCCc1ccc(S(=O)(=O)NC(=O)NC2CCCCC2)cc1,116% (inactive),93.5% (inactive),-9.18% (inactive),103,93.5,0.26% (inactive),-1.33% (inactive),,,,,,
Cc1ccc(-c2cc(C(F)F)nc(NCC3CCCO3)n2)cc1 (stereo not drawn),86% (inactive),100% (inactive),6.21% (inactive),94.2,100,1.56% (inactive),-5.25% (inactive),-12.2% (inactive),-9% (inactive),2.09% (inactive),66.4% (inactive),71.6% (inactive),1.38% (inactive)
O=S(=O)(c1ccc(Oc2ccc(-c3nnco3)cc2)nc1)N1CCC(Cc2ccccc2)CC1,109% (inactive),,-8.52% (inactive),60.4,51.9,-4.11% (inactive),-10.3% (inactive),,,,,,
C(=C\c1ccccc1)/CN1CCN(C(c2ccccc2)c2ccccc2)CC1,90% (inactive),71% (inactive),-2.73% (inactive),73.7,71,1.43% (inactive),-3% (inactive),,,,,,
Cc1cccn2c(=O)c3cc(C(=O)NC4CCCC4)c(=N)n(C4CCCC4)c3nc12,107% (inactive),27.6% (active),15.5% (inactive),12.1,27.6,-8.49% (inactive),0.81% (inactive),,,,,,

# Source: PubChem BioAssay
